Laboratory results: PubChem BioAssay AID1159580 (chemical genetic matrix, 2015)
The campaign covered roughly 5,500 compounds. About 2,000 (36%) were called active. Inconclusive results (about 18%) are left out. Rule as the data show it: active = normalized growth mostly below about 0.91 (no sharp cut-off); inconclusive = no clear call, values can overlap the other calls; inactive = mostly above about 0.92. The list shows a part of the results.

Experiment: chemical genetic growth profiling, strain panel (AID 1159580);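 also: tested at 20 µM; growth read once vehicle control cultures reached saturation at 30 °C; 1 = growth at the plate median or of vehicle wells; lower values mean less growth of the strain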
Conditions: S. cerevisiae deletion strains, growth OD

Measured: normalized growth

COc1ccc(/C=C/c2cc(O)cc(O[C@@H]3O[C@H](CO)[C@@H](O)[C@H](O)[C@H]3O)c2)cc1
inactive: locus YBR021W, strain FUR4, hits give low values 1.02 | locus YBR229C, strain ROT2, hits give low values 0.955 | locus YCL029C, strain bik1, hits give low values 0.984 | locus YDL035C, strain GPR1, hits give low values 0.972 | locus YDL074C, strain BRE1, hits give low values 1.02 | locus YDL101C, strain DUN1, hits give low values 1 | locus YDL134C, strain PPH21, hits give low values 1 | locus YDL185W, strain tfp1, hits give low values 0.974 | locus YDL192W, strain arf1, hits give low values 0.994 | locus YDR101C, strain arx1, hits give low values 1.01 | locus YDR150W, strain NUM1, hits give low values 0.997 | locus YDR162C, strain NBP2, hits give low values 0.977 | locus YDR318W, strain mcm21, hits give low values 0.986 | locus YDR388W, hits give low values 1 | locus YDR502C, strain sam2, hits give low values 0.998 | locus YEL061C, strain CIN8, hits give low values 0.994 | locus YER110C, hits give low values 0.987 | locus YER155C, strain BEM2, hits give low values 1.02 | locus YER167W, strain BCK2, hits give low values 0.978 | locus YGL078C, strain dbp3, hits give low values 0.987 | locus YGL086W, strain mad1, hits give low values 1.02 | locus YGL248W, strain PDE1, hits give low values 0.989 | locus YGR135W, strain pre9, hits give low values 0.994 | locus YGR252W, strain gcn5, hits give low values 0.964 | locus YHR030C, strain SLT2, hits give low values 1 | locus YHR079C, strain IRE1 (second series), hits give low values 0.995 | locus YHR094C, strain hxt1, hits give low values 0.989 | locus YHR129C, strain ARP1, hits give low values 0.994 | locus YHR200W, strain rpn10, hits give low values 0.983 | locus YIL066C, strain RNR3, hits give low values 0.968 | locus YIL073C, strain SPO22, hits give low values 1.01 | locus YIL125W, strain kgd1, hits give low values 0.985 | locus YIR030C, strain dcg1, hits give low values 0.997 | locus YJL095W, strain BCK1, hits give low values 1.04 | locus YJL134W, strain LCB3, hits give low values 0.994 | locus YJL168C, strain set2, hits give low values 0.998 | locus YJL187C, strain SWE1 (second series), hits give low values 1.01 | locus YJR043C, strain POL32, hits give low values 0.993 | locus YKL009W, strain mrt4, hits give low values 1 | locus YKL068W, hits give low values 0.979 | locus YKL085W, strain MDH1 (second series), hits give low values 0.982 | locus YKL085W, strain MDH1, hits give low values 0.982 | locus YKL190W, strain CNB1, hits give low values 1.01 | locus YKR001C, strain vps1, hits give low values 1.01 | locus YLR039C, strain RIC1, hits give low values 0.99 | locus YLR058C, strain SHM2, hits give low values 0.986 | locus YLR102C, strain apc9, hits give low values 0.987 | locus YLR262C, strain YPT6, hits give low values 0.961 | locus YLR268W, strain sec22, hits give low values 1.03 | locus YLR330W, strain CHS5, hits give low values 0.996 | locus YLR342W, strain FKS1 (second series), hits give low values 0.995 | locus YLR371W, strain rom2, hits give low values 0.978 | locus YLR418C, strain cdc73, hits give low values 0.984 | locus YML016C, strain PPZ1, hits give low values 0.992 | locus YML032C, strain rad52, hits give low values 0.97 | locus YML124C, strain tub3, hits give low values 0.987 | locus YMR078C, strain ctf18, hits give low values 0.994 | locus YMR223W, strain ubp8, hits give low values 0.985 | locus YMR307W, strain GAS1, hits give low values 0.965 | locus YNL067W, strain RPL9B, hits give low values 1.03 | locus YNL128W, strain TEP1, hits give low values 1 | locus YNL233W, strain BNI4, hits give low values 1.04 | locus YNL250W, strain rad50, hits give low values 0.965 | locus YNL271C, strain bni1, hits give low values 1 | locus YNL298W, strain CLA4, hits give low values 1.01 | locus YNL307C, strain MCK1, hits give low values 0.995 | locus YNL322C, strain KRE1, hits give low values 0.984 | locus YNR052C, strain pop2, hits give low values 1 | locus YOL006C, strain TOP1, hits give low values 1.05 | locus YOL012C, strain htz1 1.36 | locus YOL147C, strain pex11, hits give low values 0.988 | locus YOR061W, strain CKA2, hits give low values 0.971 | locus YOR069W, strain VPS5, hits give low values 0.993 | locus YOR136W, strain idh2, hits give low values 0.992 | locus YOR144C, strain elg1, hits give low values 0.985 | locus YOR184W, strain ser1, hits give low values 0.979 | locus YOR316C, strain cot1, hits give low values 0.999 | locus YPL055C, strain LGE1, hits give low values 1.01 | locus YPR119W, strain clb2, hits give low values 0.998 | locus YPR141C, strain kar3, hits give low values 0.982 | locus YPR163C, strain tif3, hits give low values 0.991 | locus YPR167C, strain met16, hits give low values 0.992 | strain wtn01, hits give low values 1.01
